Assay [1] concerns the target Acetylcholinesterase (Homo sapiens) (UniProt P22303). The experiment in a line: Acetylcholinesterase (AChE) small molecule antagonists: enzyme-based qHTS assay (AID 1347397; calls by dose curve; further: nearly all actives have a fitted effect of over 55% in size). The following applies: Potency: AChE enzyme activity inhibition. Put shortly:
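rhAChE 50 mU/mL (dispensed) + cpd or DMSO, 30 min RT; add DTNB/acetylthiocholine cocktail, 10 min RT; colorimetric thiocholine readout. qHTS, 1536-well format.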
Background: qHTS replaces the single test concentration by a dilution series.

Assay [2] has the same target. The experiment in a line: Acetylcholinesterase (AChE) small molecule antagonists: fluorescence cell-based qHTS assay (AID 1347398; calls by dose curve; further: nearly all actives have a fitted effect of over 50% in size). The following applies: Potency: AChE activity. Put shortly:
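Read-out is Thiolite Green fluorescence at Ex/Em = 490/520 nm, formed by reaction with thiocholine released when cellular AChE in SH-SY5Y cells hydrolyzes acetylthiocholine. Compounds were preincubated 30 min at 37 C before substrate.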

Assay [3] shares this target. In words: Acetylcholinesterase (AChE) small molecule antagonists: enzyme-based qHTS assay with human liver microsomes (AID 1347399; calls by dose curve; further: nearly all actives have a fitted effect of over 60% in size; further: potency means the concentration at half of the fitted maximal effect). The settings on record: Potency: qHTS inhibition. Put shortly: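 Recombinant human AChE (50 mU/mL in the enzyme mix) and human liver microsomes (0.25 mg/mL final) were preincubated with compound and NADPH (0.25 mg/mL final) for 30 min at 37 C. Acetylthiocholine/DTNB was then added; thiocholine was read colorimetrically after 10 min at room temperature.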

The target in assay [4] is Cytochrome P450 2D6 (Homo sapiens) (UniProt P10635). The experiment in a line: Cytochrome P450 Family 2 Subfamily D Member 6 (CYP2D6) small molecule antagonists: luciferase reporter qHTS assay (AID 1671196). Further: nearly all actives have a fitted effect of over 50% in size. Further: potency means the concentration at half of the fitted maximal effect. On activity change, negative = inhibition: series mostly up to about 120 µM. Put shortly: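 CYP2D6 enzyme–substrate mix was held with compound for 10 min at room temperature, then NADPH regeneration solution was added and the reaction ran 1 h at room temperature. Luciferin product was detected by luminescence after 20 min with detection reagent.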

The target of assay [5] is Cytochrome P450 2C19 (Homo sapiens) (UniProt P33261). The experiment in a line: Cytochrome P450 Family 2 Subfamily C Member 19 (CYP2C19) small molecule antagonists: luciferase reporter qHTS assay (AID 1671197). Further: nearly all actives have a fitted effect of over 65% in size. Further: potency means the concentration at half of the fitted maximal effect. On activity change, negative = inhibition: series mostly up to about 120 µM. Put shortly:
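Luminescent readout of CYP2C19 activity: luciferin product detected 20 min after adding detection reagent. Before that, compound and enzyme-substrate mix preincubated 10 min at room temperature; NADPH-regenerating system started a 1 h, 37C reaction. Ketoconazole as positive control.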

The target of assay [6] is Cytochrome P450 2C9 (Homo sapiens) (UniProt P11712). The experiment in a line: Cytochrome P450 Family 2 Subfamily C Member 9 (CYP2C9) small molecule antagonists: luciferase reporter qHTS assay (AID 1671198). Further: nearly all actives have a fitted effect of over 50% in size. Further: potency means the concentration at half of the fitted maximal effect. On activity change, negative = inhibition: series mostly up to about 120 µM. In outline:
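Enzyme-substrate mix preincubated with compound 10 min at room temperature; reaction started with NADPH regeneration solution, 1 h 37C. Luminescent luciferin product read after 20 min detection reagent.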

Assay [7] addresses Cytochrome P450 1A2 (Homo sapiens) (UniProt P05177). The experiment in a line: Cytochrome P450 Family 1 Subfamily A Member 2 (CYP1A2) small molecule antagonists: luciferase reporter qHTS assay (AID 1671199). Further: nearly all actives have a fitted effect of over 50% in size. Further: potency means the concentration at half of the fitted maximal effect. On activity change, negative = inhibition: series mostly up to about 120 µM. In outline: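 Human CYP1A2 activity measured with a P450-Glo proluciferin substrate; compounds in DMSO preincubated 10 min at room temperature with enzyme-substrate mix, then NADPH regeneration system added for 1 h. Luciferin detection reagent, 20 min, luminescence read.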
In general terms: A reporter such as luciferase makes a cellular process visible.

The target in assay [8] is Voltage-gated inwardly rectifying potassium channel KCNH2 (Homo sapiens) (UniProt Q12809). In words: Human Ether-a-go-go-Related Gene (hERG) channel small molecule antagonists: fluorescence cell-based qHTS assay (AID 1671200). Further: nearly all actives have a fitted effect of over 50% in size. Further: potency means the concentration at half of the fitted maximal effect.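 On activity change, negative = inhibition: hERG-expressing U2OS cells given a thallium stimulus after FluxOR II dye loading; series mostly up to about 77 µM.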 Put shortly:
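Fluorescence at 540 nm emission (480 nm excitation) was recorded kinetically for 2 min at 1-second intervals once the thallium-containing stimulus reached cells previously loaded with FluxOR II dye.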

The target of assay [9] is Cytochrome P450 3A4 (Homo sapiens) (UniProt P08684). The experiment in a line: Cytochrome P450 Family 3 Subfamily A Member 4 (CYP3A4) small molecule antagonists: luciferase reporter qHTS assay (AID 1671201). Further: nearly all actives have a fitted effect of over 50% in size. Further: potency means the concentration at half of the fitted maximal effect. On activity change, negative = inhibition: series mostly up to about 120 µM. Put shortly: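 qHTS, 1536-well. CYP3A4 + proluciferin substrate, cpd 10 min RT → NADPH regen 1 h RT → detection reagent 20 min → luminescence (RLU). Ketoconazole positive control.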

In PubChem BioAssay (Tox21) one finds Potency and activity change, negative = inhibition data, which are given here for 25 compounds.

SMILES strings stand for the structures. A number with no mark means an inactive call. Results filed as inconclusive are left out. Active and inactive are the calls of the source. Unless noted, the call rests on the fitted dose curve; in most records, active means well fitted curve in the direction sought with a large enough effect in the repeat runs; inconclusive means weak or mixed curves; inactive means no such curve, though single readings can be large; an effect the other way counts as inactive or inconclusive.
On the % scale 0 is the no-effect control and ±100 the full control effect.

Cytochrome P450 3A4 (Homo sapiens), sequence (P08684 whole entry, looked up): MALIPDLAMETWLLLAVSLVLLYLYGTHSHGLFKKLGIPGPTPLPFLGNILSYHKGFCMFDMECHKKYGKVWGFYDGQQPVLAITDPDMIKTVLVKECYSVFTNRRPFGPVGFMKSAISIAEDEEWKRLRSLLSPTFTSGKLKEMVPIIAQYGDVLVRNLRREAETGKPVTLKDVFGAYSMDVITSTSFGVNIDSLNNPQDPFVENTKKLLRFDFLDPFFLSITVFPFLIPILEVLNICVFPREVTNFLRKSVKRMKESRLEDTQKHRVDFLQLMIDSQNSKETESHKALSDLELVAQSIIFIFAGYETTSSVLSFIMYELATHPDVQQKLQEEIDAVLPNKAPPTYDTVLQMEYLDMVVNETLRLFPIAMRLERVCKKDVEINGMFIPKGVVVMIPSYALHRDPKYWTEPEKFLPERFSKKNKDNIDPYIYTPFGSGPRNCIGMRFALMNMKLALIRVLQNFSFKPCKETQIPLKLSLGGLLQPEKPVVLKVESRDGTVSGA
Cytochrome P450 2C9 (Homo sapiens), sequence (P11712 whole entry, looked up): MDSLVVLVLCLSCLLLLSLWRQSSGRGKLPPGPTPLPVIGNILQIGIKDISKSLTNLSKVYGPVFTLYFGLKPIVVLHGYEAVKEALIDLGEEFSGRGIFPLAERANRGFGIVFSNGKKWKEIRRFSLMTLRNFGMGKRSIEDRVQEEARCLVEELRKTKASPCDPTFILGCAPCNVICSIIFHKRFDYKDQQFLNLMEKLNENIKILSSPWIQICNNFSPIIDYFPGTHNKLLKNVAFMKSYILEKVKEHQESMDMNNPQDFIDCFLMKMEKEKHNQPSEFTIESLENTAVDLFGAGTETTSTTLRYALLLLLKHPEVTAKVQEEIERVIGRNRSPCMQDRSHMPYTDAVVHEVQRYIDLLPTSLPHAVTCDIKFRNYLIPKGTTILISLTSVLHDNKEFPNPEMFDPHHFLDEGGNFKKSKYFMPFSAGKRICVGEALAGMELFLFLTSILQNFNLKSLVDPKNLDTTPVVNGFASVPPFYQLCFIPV
Cytochrome P450 2C19 (Homo sapiens), sequence (P33261 whole entry, looked up): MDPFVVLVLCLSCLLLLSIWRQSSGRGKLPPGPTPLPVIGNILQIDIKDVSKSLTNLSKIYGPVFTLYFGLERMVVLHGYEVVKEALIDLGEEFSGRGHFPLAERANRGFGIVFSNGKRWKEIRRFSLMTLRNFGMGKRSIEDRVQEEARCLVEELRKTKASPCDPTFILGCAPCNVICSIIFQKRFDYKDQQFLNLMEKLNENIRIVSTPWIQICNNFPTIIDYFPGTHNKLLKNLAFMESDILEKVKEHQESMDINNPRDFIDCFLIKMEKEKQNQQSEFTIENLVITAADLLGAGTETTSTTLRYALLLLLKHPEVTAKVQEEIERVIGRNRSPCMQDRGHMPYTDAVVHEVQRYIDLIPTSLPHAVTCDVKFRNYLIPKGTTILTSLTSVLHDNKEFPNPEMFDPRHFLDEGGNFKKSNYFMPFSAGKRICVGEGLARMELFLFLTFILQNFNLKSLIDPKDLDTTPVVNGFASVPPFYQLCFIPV
Acetylcholinesterase (Homo sapiens), sequence (P22303 whole entry, looked up): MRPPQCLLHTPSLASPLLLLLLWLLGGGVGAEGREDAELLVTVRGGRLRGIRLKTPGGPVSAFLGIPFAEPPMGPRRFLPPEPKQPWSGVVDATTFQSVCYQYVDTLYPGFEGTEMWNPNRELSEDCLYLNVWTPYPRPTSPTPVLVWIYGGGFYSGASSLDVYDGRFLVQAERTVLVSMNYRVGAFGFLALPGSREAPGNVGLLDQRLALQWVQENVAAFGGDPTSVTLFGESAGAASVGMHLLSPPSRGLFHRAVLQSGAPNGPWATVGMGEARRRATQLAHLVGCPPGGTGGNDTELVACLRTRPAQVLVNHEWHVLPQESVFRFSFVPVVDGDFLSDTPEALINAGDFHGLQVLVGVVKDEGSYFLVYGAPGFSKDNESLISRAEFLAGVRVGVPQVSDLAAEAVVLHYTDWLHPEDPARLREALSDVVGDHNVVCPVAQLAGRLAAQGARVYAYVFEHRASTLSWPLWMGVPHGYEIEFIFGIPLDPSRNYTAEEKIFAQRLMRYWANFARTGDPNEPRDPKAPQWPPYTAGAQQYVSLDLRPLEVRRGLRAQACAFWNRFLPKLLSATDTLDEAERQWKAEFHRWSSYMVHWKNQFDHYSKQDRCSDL
Cytochrome P450 1A2 (Homo sapiens), sequence (P05177 whole entry, looked up): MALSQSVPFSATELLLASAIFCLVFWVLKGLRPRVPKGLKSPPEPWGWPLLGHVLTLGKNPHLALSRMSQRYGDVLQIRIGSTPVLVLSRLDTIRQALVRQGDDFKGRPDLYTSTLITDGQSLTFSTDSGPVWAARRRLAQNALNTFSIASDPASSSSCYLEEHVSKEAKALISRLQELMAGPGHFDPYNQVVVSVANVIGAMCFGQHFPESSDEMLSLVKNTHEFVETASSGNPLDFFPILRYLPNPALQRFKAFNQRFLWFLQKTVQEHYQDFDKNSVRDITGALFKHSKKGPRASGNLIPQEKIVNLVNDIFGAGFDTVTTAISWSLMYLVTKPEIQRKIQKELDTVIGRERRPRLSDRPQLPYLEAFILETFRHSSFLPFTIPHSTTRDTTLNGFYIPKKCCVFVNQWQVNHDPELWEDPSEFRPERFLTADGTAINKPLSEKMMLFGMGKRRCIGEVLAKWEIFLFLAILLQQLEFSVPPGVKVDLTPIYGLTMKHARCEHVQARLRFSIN
Voltage-gated inwardly rectifying potassium channel KCNH2 (Homo sapiens), sequence (Q12809 whole entry, looked up): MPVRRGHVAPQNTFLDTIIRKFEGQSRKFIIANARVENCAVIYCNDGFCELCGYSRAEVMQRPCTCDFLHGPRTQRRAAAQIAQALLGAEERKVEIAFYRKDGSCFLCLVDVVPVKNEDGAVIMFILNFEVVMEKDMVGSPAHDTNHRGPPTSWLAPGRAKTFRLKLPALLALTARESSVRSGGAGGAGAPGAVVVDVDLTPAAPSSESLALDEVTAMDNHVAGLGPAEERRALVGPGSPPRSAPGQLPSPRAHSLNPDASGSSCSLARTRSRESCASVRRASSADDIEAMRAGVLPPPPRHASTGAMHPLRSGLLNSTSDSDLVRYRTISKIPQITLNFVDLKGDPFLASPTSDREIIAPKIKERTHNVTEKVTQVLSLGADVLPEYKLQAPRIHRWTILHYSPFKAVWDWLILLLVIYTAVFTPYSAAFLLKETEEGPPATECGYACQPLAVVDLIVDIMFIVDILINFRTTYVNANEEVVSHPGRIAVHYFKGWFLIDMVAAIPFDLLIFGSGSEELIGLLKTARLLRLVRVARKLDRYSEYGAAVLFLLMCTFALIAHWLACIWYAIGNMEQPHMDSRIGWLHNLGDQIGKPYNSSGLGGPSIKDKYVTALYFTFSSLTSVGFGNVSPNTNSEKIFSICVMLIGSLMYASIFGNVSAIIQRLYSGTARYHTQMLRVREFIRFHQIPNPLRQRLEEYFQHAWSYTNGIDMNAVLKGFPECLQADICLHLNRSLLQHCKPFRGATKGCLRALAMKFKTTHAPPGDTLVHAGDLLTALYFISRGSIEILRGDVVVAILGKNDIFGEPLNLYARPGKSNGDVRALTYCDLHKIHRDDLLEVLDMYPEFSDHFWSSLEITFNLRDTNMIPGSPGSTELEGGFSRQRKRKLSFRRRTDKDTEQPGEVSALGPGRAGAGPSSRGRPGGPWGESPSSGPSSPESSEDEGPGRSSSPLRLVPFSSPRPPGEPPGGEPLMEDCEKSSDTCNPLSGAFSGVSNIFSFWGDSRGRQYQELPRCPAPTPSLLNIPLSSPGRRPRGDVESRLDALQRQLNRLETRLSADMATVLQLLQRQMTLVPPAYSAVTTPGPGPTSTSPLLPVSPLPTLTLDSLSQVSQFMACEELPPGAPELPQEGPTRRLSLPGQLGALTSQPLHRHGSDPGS
Cytochrome P450 2D6 (Homo sapiens), sequence (P10635 whole entry, looked up): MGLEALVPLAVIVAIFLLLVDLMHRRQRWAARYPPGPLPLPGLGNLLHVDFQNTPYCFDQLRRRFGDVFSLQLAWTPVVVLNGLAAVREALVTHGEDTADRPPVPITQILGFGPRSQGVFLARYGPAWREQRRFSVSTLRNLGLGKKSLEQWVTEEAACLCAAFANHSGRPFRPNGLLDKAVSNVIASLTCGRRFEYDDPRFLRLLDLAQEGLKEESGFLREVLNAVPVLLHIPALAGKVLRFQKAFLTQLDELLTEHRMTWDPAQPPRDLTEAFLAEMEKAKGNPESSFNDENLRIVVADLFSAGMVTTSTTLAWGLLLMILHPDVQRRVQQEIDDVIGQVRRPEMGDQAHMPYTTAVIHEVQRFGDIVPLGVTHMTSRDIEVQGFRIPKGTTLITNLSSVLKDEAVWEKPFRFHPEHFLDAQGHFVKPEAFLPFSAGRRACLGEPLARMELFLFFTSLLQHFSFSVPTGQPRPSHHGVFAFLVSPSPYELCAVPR

In the case of `c1cc[c]([Hg][c]2ccccc2)cc1`, the Potency result in assay [1], in assay [2], in assay [3], in assay [8] and in [9] was “inactive” each time. Also, the Potency in assay [4] is 1 µM (active); in assay [5], 22.4 µM (active); in assay [6], 31.7 µM (active); in assay [7], 10 µM (active).

Regarding `COP(N)(=S)Oc1ccccc1C(=O)OC(C)C` (stereo not given), the Potency entry in [1], in [2] and in assay [8] was “inactive” in each case. For the same compound, the Potency in [3] was 2.83 µM (active); in assay [4], 31.7 µM (active); in [5], 0.178 µM (active); in assay [6], 6.33 µM (active); in [7] it was 2 µM (active); in assay [9] it was 2 µM (active).

On to `Cc1nnc2n1-c1sc(CCC(=O)N3CCOCC3)cc1C(c1ccccc1Cl)=NC2`, for which the Potency result in assay [1], in assay [2], in assay [3], in assay [4], in assay [5] and in [6] was “inactive” throughout. Also, the Potency entry in [7] is “inactive”.

Turning to `C=C(C)[C@@H]1CC=C(C=O)CC1`, the Potency result in assay [1], in assay [2], in assay [3], in assay [4], in assay [7] and in assay [8] was “inactive” throughout. Moreover, the Potency in [5] was 63.3 µM (active); in assay [6], 71 µM (active); in assay [9], 35.6 µM (active).

In the case of `CN1CCN(C(=O)O[C@H]2c3nccnc3C(=O)N2c2ccc(Cl)cn2)CC1`, the Potency entry in [1], in assay [2], in [3], in assay [4], in assay [5] and in assay [6] was “inactive” each time. The Potency result in assay [8] and in [9] was “inactive” each time. Also, the Potency in assay [7] was 27.5 µM (active).

As to `Nc1n[nH]c(N)n1`, the Potency result in assay [1], in [2], in [3], in assay [4], in assay [5] and in assay [6] was “inactive” each time. The Potency result in assay [8] was “inactive”. Besides, the Potency in [7] was 64.4 µM (active).

`CC(=O)[C@H]1CC[C@H]2[C@@H]3CC[C@H]4C[C@H](O)CC[C@]4(C)[C@H]3C(=O)C[C@]12C`: the Potency result in assay [1], in assay [2] and in [3] was “inactive” each time.

Consider `O=CNC(N1CCN(C(NC=O)C(Cl)(Cl)Cl)CC1)C(Cl)(Cl)Cl` (stereo not given), for which the Potency result in [1], in assay [2], in assay [3], in [7] and in [8] was “inactive” in each case. In addition, the Potency in assay [4] was 31.7 µM (active); in [5] it was 7.96 µM (active); in assay [6] it was 35.6 µM (active); in assay [9], 7.96 µM (active).

As for `O=[N+]([O-])c1ccc2c3c(cccc13)CC2`, the Potency entry in assay [1], in [2], in assay [3], in [4], in [6] and in assay [8] was “inactive” throughout. Moreover, the Potency in assay [5] is 35.6 µM (active); in [7] it was 2.24 µM (active).

For the compound `CCOP(=S)(OCC)SCSc1ccc(Cl)cc1`, the Potency result in assay [1], in assay [2], in [3] and in assay [8] was “inactive” throughout. In addition, the Potency is 11.2 µM (active) in assay [4], 0.502 µM (active) in assay [5], 1 µM (active) in [6] and 8.94 µM (active) in assay [7].

Regarding `CCOC(=O)N(C)C(=O)CSP(=S)(OCC)OCC`, the Potency entry in assay [1], in assay [2], in assay [3] and in assay [8] was “inactive” each time. In addition, the Potency in [4] is 28.3 µM (active); in assay [5], 0.126 µM (active); in [6], 0.71 µM (active); in [7], 3.17 µM (active); in assay [9], 2.24 µM (active).

Turning to `c1coc(-c2nc3ccccc3[nH]2)c1`, the Potency result in assay [1], in [2], in [3], in assay [6], in [8] and in assay [9] was “inactive” each time. The Potency in assay [4] is 44.8 µM (active); in assay [5], 28.3 µM (active); in assay [7], 7.96 µM (active).

Regarding `CCS(=O)(=O)CCSP(=O)(OC)OC`, the Potency result in assay [1], in [2], in assay [3], in assay [4], in assay [5] and in assay [6] was “inactive” each time. Besides, the Potency entry in [7], in assay [8] and in assay [9] was “inactive” in each case.

In the case of `NC(=O)c1cc([N+](=O)[O-])cc([N+](=O)[O-])c1`, the Potency entry in [1], in assay [2], in [3], in [4], in [5] and in assay [6] was “inactive” in each case. Besides, the Potency result in assay [7], in assay [8] and in [9] was “inactive” each time.

Consider `ClC(Cl)(Cl)C(Cl)(Cl)Cl`, for which the Potency entry in assay [1], in assay [2], in assay [3], in assay [4], in [5] and in [6] was “inactive” in each case. In addition, the Potency entry in assay [7], in assay [8] and in assay [9] was “inactive” each time.

Regarding `Fc1ccc(C2(Cn3cncn3)OC2c2ccccc2Cl)cc1` (stereo not given), the Potency result in assay [1], in assay [2], in assay [3] and in assay [8] was “inactive” each time. In addition, the Potency is 39.9 µM (active) in assay [4]; 0.252 µM (active) in assay [5]; 5.64 µM (active) in assay [6]; 5.03 µM (active) in assay [7]; 0.894 µM (active) in assay [9].

For the compound `CC(C=O)Cc1ccc2c(c1)OCO2` (stereo not given), the Potency entry in assay [1], in assay [2] and in assay [3] was “inactive” each time. Also, the Potency is 63.3 µM (active) in [4]; 20 µM (active) in assay [5]; 15.9 µM (active) in [6]; 6.33 µM (active) in assay [7]; 11.2 µM (active) in assay [9].

Regarding `CN(C)CCc1ccc(O)cc1`, the Potency result in [1], in [2], in assay [3], in [4], in assay [5] and in assay [6] was “inactive” each time. The Potency result in assay [7], in assay [8] and in assay [9] was “inactive” in each case.

On to `CC(=O)CC(c1ccc(Cl)cc1)c1c(O)c2ccccc2oc1=O` (stereo not given), for which the Potency entry in [1], in assay [2], in [3], in assay [4], in assay [5] and in [7] was “inactive” in each case. Moreover, the Potency result in [9] was “inactive”. The Potency in assay [6] is 11.8 µM (active).

In the case of `CC1=C(C(=O)O)N2C(=O)[C@@H](N)[C@H]2SC1`, the activity change, negative = inhibition was 0.693% [at 23.6 µM] in [1]; 0.138% [at 23.8 µM] in assay [2]; 2.02% [at 23.6 µM] in assay [3]; -15.2% [at 23.6 µM] in [4]; -10.3% [at 23.6 µM] in assay [5]; 5.86% [at 23.6 µM] in [6]. Also, the activity change, negative = inhibition in assay [7] is 13% [at 23.6 µM]; in [9], 11.3% [at 23.6 µM].

In the case of `NC1=NC(=O)C(c2ccccc2)O1` (stereo not given), the Potency entry in assay [1], in assay [2], in assay [3], in assay [4], in [5] and in assay [6] was “inactive” in each case. Besides, the Potency result in assay [7], in assay [8] and in assay [9] was “inactive” in each case.

Regarding `O=C(O)c1ccc2[nH]cc(CCCCN3CC=C(c4ccccc4)CC3)c2c1`, the Potency entry in [1], in assay [2], in [3], in [5], in assay [6] and in assay [7] was “inactive” each time. The Potency result in assay [8] and in [9] was “inactive” each time. Besides, the Potency in assay [4] is 12.3 µM (active).

For `Nc1cc(Cl)ccc1O`, the Potency entry in [1], in assay [2], in [3] and in [8] was “inactive” in each case. Further, the Potency in assay [4] is 34.4 µM (active); in assay [5], 21.7 µM (active); in assay [6] it was 30.7 µM (active); in assay [7], 30.7 µM (active); in [9], 21.7 µM (active).

Take `[O]=[Cd]`: the Potency result in assay [1], in assay [2], in [3], in assay [4], in [5] and in assay [6] was “inactive” each time. Further, the Potency entry in [7] and in assay [9] was “inactive” throughout.

In the case of `CN1CCC(N(Cc2ccccc2)c2ccccc2)CC1`, the Potency entry in [1], in [2], in assay [3], in [5], in [6] and in assay [7] was “inactive” each time. The Potency entry in assay [9] is “inactive”. Moreover, the results for the Potency in assay [4] and in [8] were 0.309 µM (active) and 5.35 µM (active), respectively.
